Most compounds without a hit are left out; they make up all but 2.8% or so of the library.
WRN inhibitor = blocks human WRN helicase. Q14191. WRN helicase unwinding, fluorescent forked duplex, kinetic. Potency, µM (titrated, usually from 114 µM), for the others: at the highest dose activity change, negative = inhibition, hits mostly inhibitors. hit rate 0.46% among 360,000. AID 651768; note: potency is the fitted concentration of half-maximal effect; % is set by controls: 0 for no effect and ±100 for the full control effect; nearly all actives have a fitted effect of over 55% in size
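Screening of the MLSMR collection measured strand separation of a quenched forked DNA duplex (100 nM) by 20 nM WRN with 2 mM ATP, all final. Compounds were preincubated with enzyme 15 min at room temperature.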
Pol kappa inh = blocks human DNA polymerase kappa activity. Q9UBT6. Potency, µM (doses to about 107 µM), without a hit: top-dose activity, negative = inhibition, usual class: inhibitors. purified Pol kappa, fluorescent DNA synthesis assay, 10 min. hit rate 0.53% among 400,000; note: potency is the fitted concentration of half-maximal effect; % is set by controls: 0 for no effect and ±100 for the full control effect
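10 nM Pol kappa preincubated 15 min at room temperature with compounds, then reaction started with substrate at 50 nM final. Fluorescence read kinetically at 0 and 10 min; buffer-only wells served as negative control.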
Pol beta inh = blocks human DNA polymerase beta activity. P06746. Pol beta primer extension/strand displacement, fluorescence kinetic. Potency, µM (titrated, usually from 114 µM), for inactives: at the top dose activity change, negative = inhibition, usual class: inhibitors. hit rate 1.3% among 340,000. AID 485314; note: potency is the fitted concentration of half-maximal effect; % is set by controls: 0 for no effect and ±100 for the full control effect
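Pol beta (10 nM) and compounds were preincubated 15 min at room temperature, then 50 nM substrate (final) started primer extension/strand displacement. Reads were taken at 0 and 10 min; concentration-response data were fitted to a four-parameter Hill equation.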
POLH inh = DNA polymerase eta (human) inhibition | recombinant Pol eta, fluorescent DNA replication assay | Potency, µM (top dose mostly 114 µM), without a hit: at the highest dose activity change, negative = inhibition, most hits filed as inhibitors | hit rate 1.2% among 390,000; note: potency is the fitted concentration of half-maximal effect; % is set by controls: 0 for no effect and ±100 for the full control effect
Target sequence (Q9Y253 whole entry, looked up): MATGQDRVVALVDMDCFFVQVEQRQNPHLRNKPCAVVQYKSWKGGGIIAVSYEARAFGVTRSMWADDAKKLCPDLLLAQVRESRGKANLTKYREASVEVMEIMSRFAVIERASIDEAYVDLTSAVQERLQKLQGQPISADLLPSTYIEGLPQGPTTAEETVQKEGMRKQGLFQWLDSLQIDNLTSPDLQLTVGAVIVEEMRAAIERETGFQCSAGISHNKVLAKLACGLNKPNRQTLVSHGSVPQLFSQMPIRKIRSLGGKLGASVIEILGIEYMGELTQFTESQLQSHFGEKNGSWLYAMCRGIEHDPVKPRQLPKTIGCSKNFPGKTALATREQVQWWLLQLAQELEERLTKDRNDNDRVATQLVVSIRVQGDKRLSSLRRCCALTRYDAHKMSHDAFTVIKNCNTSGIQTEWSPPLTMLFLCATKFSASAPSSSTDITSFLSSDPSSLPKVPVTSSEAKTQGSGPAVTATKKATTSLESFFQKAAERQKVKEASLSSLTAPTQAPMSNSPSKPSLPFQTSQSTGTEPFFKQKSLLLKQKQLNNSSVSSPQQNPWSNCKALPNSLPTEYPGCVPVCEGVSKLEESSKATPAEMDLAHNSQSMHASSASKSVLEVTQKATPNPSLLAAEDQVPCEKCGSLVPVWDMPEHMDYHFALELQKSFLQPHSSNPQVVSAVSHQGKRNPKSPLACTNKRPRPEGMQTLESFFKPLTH
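Pol eta (10 nM) was preincubated with compounds for 15 min at room temperature, after which fluorescent replication substrate (50 nM final) was added to start the reaction. Fluorescence was read kinetically at 0 and 10 min.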
POLI inh = inhibitors of human DNA polymerase iota; Q9UNA4; Pol iota fluorescent replication assay, 10 min; Potency, µM (series often up to 115 µM), for inactives: at the highest dose activity, negative = inhibition, most hits filed as inhibitors; hit rate 1% among 390,000; AID 588590; note: potency is the fitted concentration of half-maximal effect
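Pol iota at 10 nM preincubated 15 min with compounds at room temperature; reaction started with fluorescent substrate, 50 nM final. Fluorescence read kinetically at 0 and 10 min; buffer-only wells as negative control.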
PI5P4K alpha inh = PI5P4K alpha (human) kinase inhibition; P48426; PI5P4Kalpha enzyme, ADP-Glo luminescence, 60 min; active compounds read low; max response, %; hit rate 1.2% among 330,000; AID 652105; active = max response of -50% or lower; inconclusive = between -30% and -50%; inactive = -30% or higher; note: value at the top dose of about 77 µM; % is set by controls: 0 for no effect and ±100 for the full control effect
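Reactions run in 0.038 M HEPES pH 7.4, 0.28 mM EGTA, 0.1% CHAPS and 5% DMSO, with PI5P4Kalpha, substrate, compound and 5 microM ATP final, one hour at room temperature. Readout is ADP-Glo luminescence.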
ADP-Glo counter = ADP-Glo luciferase interference, PI5P4K counter-screen | shares compounds with PI5P4K alpha inh | ADP-Glo detection counter-screen, luciferase luminescence, no enzyme | Potency, µM (series often up to 76.9 µM), without a hit: at the top dose activity change, negative = inhibition, usual class: inhibitors | 1,100 tested, under 10 active
* hit, by the source's call; ? = inconclusive; . = not tested or not shown; [ ] = remark or other dose. Unless noted, calls come from the whole dose curve; as a rule, active = well fitted curve in the direction sought with a large enough effect; inconclusive = small, poorly fitted or top-dose-only effect, or another doubt; inactive = no such curve, though single readings can be large; an effect the other way counts as inactive or inconclusive.

SMILES | WRN inhibitor | Pol kappa inh | Pol beta inh | POLH inh | POLI inh | PI5P4K alpha inh | ADP-Glo counter
CC(C)(C)c1cc(/C=C(\C#N)C(N)=S)cc(C(C)(C)C)c1O | . | -5%[60.1 µM] | -7%[57.1 µM] | -11%[57.1 µM] | ? | . | .
O=C(CSc1nc2[nH]c(=O)cc(O)c2s1)Nc1ccc(Br)cc1 | -1% | -3% | . | -24% | ? | -52* | -1%
Cc1ccc(C)c(OC(C)C(=O)Nc2ccc(S(=O)(=O)Nc3nccs3)cc2)c1 (stereo not drawn) | ? | ? | 0% | -98% | -95% | -62* | 0%
O=C(c1ccco1)N1CCN(C(=O)c2cc(-c3ccccc3)nc3ccccc23)CC1 | -2% | -3% | 1% | 9% | 9% | -2 | .
Cc1nc2c(C(=O)NC(C)c3ccccc3)cnn2c(C)c1Cc1ccccc1 (stereo not drawn) | . | -4%[60.1 µM] | -8% | -13% | -19% | . | .
CC(=O)NC(c1cccs1)c1cc([N+](=O)[O-])c2cccnc2c1O (stereo not drawn) | -22% | -5% | 42% | ? | 43% | -73* | 4%
Cc1ccc(C)c(NC(=O)CSc2sc3c(O)cc(=O)[nH]c3c2C#N)c1 | -21%[57.1 µM] | ? | ? | 20µM* | 28µM* | -64* | 3%
O=C(CN1CCN(c2ccccc2F)CC1)NCc1ccccc1 | 8% | -5% | 4% | ? | 49% | -14 | 2%
Cc1cc(S(=O)(=O)Nc2ccc(C(=O)NCCN3CCOCC3)cc2)ccc1F | 5% | . | . | -3% | . | 9 | .
COC(=O)[C@]12CCCCC=C1N(Cc1cccc3ccccc13)C(=O)[C@H](CC(=O)NCc1ccc(C)o1)C2 | 0% | . | . | . | . | -52* | 2%
C#CCN(Cc1ccc(OC)cc1)S(=O)(=O)C=C | . | -17% | . | . | -15% | . | .
Cc1cc(NC(=O)C2CCCN(S(=O)(=O)c3cccc4nonc34)C2)ccc1Br (stereo not drawn) | . | 4% | 3% | -5% | 51% | . | .
O=C(Nc1ccc(N2CCOCC2)c(S(=O)(=O)Nc2ccc(Cl)cc2)c1)c1ccc(=O)[nH]n1 | -6%[11.6 µM] | ? | . | 20µM* | 10µM* | -62* | -6%
CN(c1ccc(-c2csc(NC(=O)CCCc3nc4ccccc4c(=O)[nH]3)n2)cc1)S(C)(=O)=O | 3% | . | . | -9% | . | -56* | -9%
O=C(OCC(=O)N1N=C(c2ccc(Cl)cc2)CC1c1ccco1)c1cccnc1 (stereo not drawn) | ? | 45µM* | . | 28µM* | ? | -71* | -1%
CC(C)c1ccc(/C=c2\sc3n(c2=O)C(N)=C(C#N)C(c2ccc(C(C)C)cc2)C=3C(N)=O)cc1 (stereo not drawn) | 2% | -17% | . | 5% | 47% | ? | .
O=C(Nc1nnc(-c2ccc(Cl)cc2)o1)c1nc2ccccc2s1 | -7% | -8% | -9% | -3% | -8% | -50* | -1%
CCOc1ccccc1-n1c(SCC(=O)Nc2ccccc2C(=O)O)nc2ccccc2c1=O | -19% | -9% | -7% | 3% | 9% | -58* | -6%
O=C(Nc1ccsc1C(=O)O)c1cccc(C(F)(F)F)c1 | -6% | -4% | 9% | 6% | -5% | -58* | 2%
COc1ccccc1NC(=O)CSc1sc2c(O)cc(=O)[nH]c2c1C#N | 50µM* | 50µM* | 0.56µM* | 20µM* | 2.8µM* | -66* | -5%
N#Cc1ccccc1OCc1cn(CC(=O)c2ccc(O)cc2)nn1 | -2% | 1% | . | -18% | ? | -58* | -11%
O=C(O)c1cccc(NC(=S)NC(=O)c2ccc(-c3ccc(Cl)cc3)o2)c1 | ? | -31% | ? | ? | ? | -19 | .
O=S(=O)(c1ccc(Br)cc1)N1CCCc2ccccc21 | -35% | -10% | 1% | -4% | 74% | 2 | -5%
COc1ccc(S(=O)(=O)N2CCN(Cc3nc4ccc(C)cc4o3)CC2)cc1 | . | -9%[60.1 µM] | 11% | -8% | -2% | . | .
C=C(C)C(=O)N1CC2(CC(c3cccc(NC(=O)/C=C\C)c3)=NO2)C[C@H]1C(N)=O (stereo partly drawn) | -1% | 4% | 8% | 6% | -2% | 4 | .
SMILES | WRN inhibitor | Pol kappa inh | Pol beta inh | POLH inh | POLI inh | PI5P4K alpha inh | ADP-Glo counter
Cn1c(=O)c2c(nc(SCC(=O)Nc3ccc(OC(F)(F)F)cc3)n2Cc2cccc(C(F)(F)F)c2)n(C)c1=O | . | -14% | 4% | -11% | -29% | . | .
NC(=S)NN=C1c2ccccc2-c2ccccc21 | 2% | -4% | 2% | -7% | -28% | -6 | .
COc1ccc(C2=Nn3c(nnc3-c3ccco3)SC2)cc1 | -5% | 5% | -1% | -8% | -4% | 0 | .
COc1ccc(NC(=O)C2(C)CCN2Cc2ccc(OC)c3ccccc23)cc1OC (stereo not drawn) | -5% | . | . | . | . | -4 | .
Cc1ccc(S(=O)(=O)Cc2cc(F)c([N+](=O)[O-])cc2[N+](=O)[O-])cc1 | -12% | -6% | 1% | -17% | -12% | -13 | .
COc1cc2cncc(Cc3ccccc3)c2cc1O | -8% | -3% | . | -17% | 40% | -7 | .
Cc1cc2nc(-c3ccco3)c(Cc3cccc(Cl)c3)n2c(C)c1Br | -5% | . | . | . | . | -56* | -1%
COc1cc(-c2noc(-c3ccc(NCCc4ccccc4)c([N+](=O)[O-])c3)n2)cc(OC)c1OC | . | 0% | -4% | -15% | 6% | . | .
Cc1cccc(C2Nc3ccccc3C(=O)N2c2ccc(F)cc2)n1 (stereo not drawn) | 1% | -3% | 9% | -7% | 173% | 1 | 2%
COCCN=c1scc(-c2ccccc2)n1/N=C/c1c[nH]c2ccccc12 | -12% | -15% | 14% | -8% | -7% | 21 | .
CC(=O)Nc1ccc(NC(=S)Nc2ccc(Br)cc2)cc1 | -4%[11.6 µM] | ? | -18% | -99% | ? | -75* | -3%
O=C(O)c1ccc2c(=O)[nH]c(CCl)nc2c1 | -23% | -18% | 1% | 10% | 90% | -59* | 3%
COC(=O)C(C)CCCC(C)CCCC(C)CCCC(C)C (stereo not drawn) | . | 6%[60.1 µM] | . | . | . | . | .
COCCn1nnnc1C(c1cc2cc(OC)c(OC)cc2[nH]c1=O)N1CCN(c2ccc(O)cc2)CC1 (stereo not drawn) | ? | -27% | -3% | -9% | 45µM* | -54* | -4%
COc1cccc2cc(C(C)N(CCCN3CCOCC3)C(=O)Nc3ccccc3)oc12 (stereo not drawn) | 2% | -1% | 2% | -9% | 6% | -2 | 0%
Cc1ccc(S(=O)(=O)N2CCN(c3nc(-n4ccnc4)nc4ccccc34)CC2)cc1 | . | -6% | . | . | ? | . | .

High-throughput results as filed in PubChem.
